bCat KO growth: beta-catenin-lacking colon tumor cell growth suppression. 1.5% of 140,000 active. HCT116 beta-catenin knockout viability, CellTiter-Glo, 60 h; active compounds read low. viability, % at 10 µM;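 active = viability at or under a set limit, the compound median less 4 SD, cut at about 6% in these data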;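 note: 0% = Hyamine 1622 control at 20 µM and 100% = untreated cell control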
Insulin prom inh: TRM-6 insulin promoter activity inhibition; TRM-6 cells (human fetal islet line), insulin promoter-eGFP reporter, imaging; reporter expression induced with tamoxifen; 0.9% of 130,000 active; inhibition, % at 2 µM; AID 1273;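 active = inhibition above the mean plus 3 SD, with well images judged a real hit on visual review, cut at about 60% in these data, passing the limit was not always enough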
Lmaj promast: reduces viability of Leishmania major promastigotes | resazurin fluorescence viability | inhibition, % at 10 µM | 9% of 200,000 active; in the data active = inhibition above about 50%;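 note: promastigotes grown with compound for 44 hours at 28 °C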
HCT116 PTEN-null: growth suppressors of cells with PTEN tumor suppressor deletion; HCT116 PTEN-null viability, CellTiter-Glo, 60 h; active compounds read low; viability, % at 10 µM; 1.2% of 140,000 active; AID 827;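 active = viability at or below a set limit, 4 SD under the median of all tested compounds, cut at about 3.7% in these data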;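 note: PTEN knockout HCT116 line with beta catenin targeted HCT116 as companion control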
Autophagy mod: modulators of autophagy. MEF GFP-LC3 puncta imaging; test concentration mostly 10 µM. calls only at 10 µM (by protocol). 0.98% of 190,000 active. AID 463193;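 active = percentage of spot-positive cells more than 3 SD above its plate mean, without a fluorescence outlier flag or 80% toxicity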;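 note: spot-positive cell cutoff set from DMSO-treated cells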
Insulin prom up: MIN6 insulin promoter up-regulation; MIN6 insulin promoter-GFP reporter, high-content imaging; active compounds read high; z-score at 5 µM; 0.3% of 190,000 active; AID 1625;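 active = z-score above 3 at 5 µM with at least 500 cells counted in the well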
The depositor's hits bear a star; i = inactive; . = no result shown; + = active, no number; ! = not active in a repeat. Hits are enriched below; roughly 9.6% of the tested compounds scored in any of these assays.

SMILES	bCat KO growth	Insulin prom inh	Lmaj promast	HCT116 PTEN-null	Autophagy mod	Insulin prom up
CCC(C)(C(=O)NC1CCCC1)N(C)C(=O)c1ccccn1 (centres undefined)	.	26.7	-2.5	.	i	0.31
O=S(=O)(Nc1ccc(Cc2ccncc2)cc1)c1ccc(Cl)c(Cl)c1	61.3	-24.4	73.7*	67.5	i	.
Cc1ccc2cc(C#N)c(NCCNC(=S)NCCCN(C)C)nc2c1C	.	40.0	100.5*	.	i	.
COc1ccc(C2C(C#N)=C(N)OC3=C2C(=O)CC(C)(C)C3)cc1Cn1nc(C)c([N+](=O)[O-])c1C (centres undefined)	75.6	.	34.2	76.8	i	-0.28
COc1ccc([N+](=O)[O-])cc1NC(=O)Cc1ccc(C)cc1	90.0	-16.2	57.8*	79.0	i	0.03
O=C(CSc1nnc(-c2ccccc2)c(-c2ccccc2)n1)N1CCc2ccccc21	81.8	10.7	56.7*	81.0	i	-0.37
CCCOC(=O)c1cc(-c2ccc(/C=C3/C(=O)N(C)C(=O)C(C#N)=C3C)o2)ccc1Cl	.	-44.8	3.7	.	i	.
C/C(=N\NC(=O)C1CCCN(S(=O)(=O)c2ccccc2)C1)c1ccccn1 (centres undefined)	6.2	60.9	99.5*	9.7	i	-3.38
Cc1noc(C)c1COc1ccc(C(=O)OCC(=O)N2c3ccccc3NC(=O)C2(C)C)cc1	87.2	11.5	8.7	74.5	i	.
Cc1ccc2nc(C3CCCN(C(=S)Nc4cccc(C)c4C)C3)[nH]c2c1 (centres undefined)	45.4	-20.0	82.0*	49.4	i	0.18
CCCCn1c(SCC(=O)O)nc2ccccc21	94.5	10.5	-2.4	92.8	i	3.5*
CCN(CC)c1ccc(/C=C/c2nc3ccccc3s2)cc1	86.3	-56.7	-6.7	86.9	+	.
CC(NC(=O)/C(=C/c1ccc(OC(F)F)cc1)c1ccccc1)c1ccccc1 (centres undefined)	77.5	.	78.0*	70.6	i	-0.55
COc1cc(C(=O)NCCC(=O)NCCCN2CCCCC2C)cc(OC)c1OC (centres undefined)	110.4	.	-0.8	103.0	i	0.79
O=C(Nc1c(C(=O)c2ccccc2)oc2ccccc12)c1cc(-c2ccccc2O)n[nH]1	1.9*	-17.2	22.1	1.8*	i	-0.49
O=C(NCc1cccs1)c1ccc(N2CCCCC2)nc1	96.3	13.2	10.5	105.7	i	3.41*
Cc1ccc(C2CC(=O)C=C(Nc3ccc(Cl)cc3)C2)cc1 (centres undefined)	76.7	-15.4	6.5	72.9	i	0.1
O=[N+]([O-])c1ccc(O)c(N=Cc2sc3ccccc3c2O)c1	1.9*	31.0	5.2	3.7*	i	-0.16
CC(Cl)C(=O)NC(=O)NC12CC3CC(CC(C3)C1)C2 (centres undefined)	69.6	.	-1.5	72.0	i	0.27
N#CC(c1ccc(F)cc1)c1ccc(C(=O)c2ccc(F)cc2)cc1 (centres undefined)	14.7	0.0	47.1	28.4	i	.
CCOC(=O)c1sc(-c2ccc(OC)cc2)cc1NC(C)=O	100.0	0.0	-3.2	92.1	i	1.12
CC1=C(C(=O)Nc2nc3ccccc3s2)C(c2ccco2)C(C#N)=C(SCC(=O)NC2CCCCC2)N1 (centres undefined)	58.8	21.4	73.0*	57.0	i	-1.57
COc1ccc(C2C3=C(Nc4ncnn42)c2ccccc2CCC3)cc1 (centres undefined)	92.8	.	5.1	82.4	i	0.26
CN(C)c1ccc(N=Nc2ccccc2C(=O)OCC(=O)NCC2CCCCC2)cc1	75.9	-6.9	97.0*	70.7	i	0.72
CC(=O)Nc1ccc(S(=O)(=O)c2c(N)n(CCN3CCOCC3)c3nc4ccccc4nc23)cc1	80.1	3.1	-5.4	79.6	i	.
SMILES	bCat KO growth	Insulin prom inh	Lmaj promast	HCT116 PTEN-null	Autophagy mod	Insulin prom up
O=C(O)CCC(=O)Nc1ccc(Br)cc1C(=O)c1ccccc1	.	.	.	.	.	0.16
COc1cc2c(C(=O)OCCN(C)C)c(CSc3ccccc3)n(C)c2cc1Br	.	-80.0	7.0	.	i	0.1
COC(=O)c1ccccc1NC(=O)NC1CCN(Cc2ccccc2)CC1	107.6	23.3	-2.1	83.0	i	-1.15
COc1ccc(-c2cnc(SCC(=O)Nc3cc(C)on3)n2Cc2ccco2)cc1	95.2	-47.8	2.4	101.7	i	-1.22
O=C(CCS(=O)(=O)CCN1CCOCC1)NCNC(=O)CCS(=O)(=O)CCN1CCOCC1	.	.	-4.2	.	i	-0.78
N#CC1=C(N)OC2=C(CC/C2=C\c2ccc(F)cc2)C1c1ccc(F)cc1 (centres undefined)	67.6	.	100.5*	63.4	i	1.04
Oc1ccc(Cl)cc1-c1cc(-c2ccco2)[nH]n1	31.7	27.9	90.3*	46.3	i	0.04

High-throughput results deposited in PubChem by several laboratories.
